# Reference: PubChem BioAssay AID624263 (National Center for Advancing Translational Sciences (NCATS), 2012)
# Several values for one entry are separate records, joined by “and”; a condition that tells them apart may be missing. Equal values may be shown once. Among all 410,000 compounds or so, about 820 (0.2%) were called active. Another 2% or so got no clear call; they are omitted. The call rests on the fitted dose curve; in most records, active means well fitted activation curve with a large enough effect; inconclusive means small, poorly fitted or top-dose-only effect; inactive means flat fitted curve, though single readings scatter; cell line not stated here. The full list was thinned out, with actives kept by preference. Some compounds were tested as several samples or in several runs, with calls that do not always agree.
# Test: A Quantitative High throughput Screen to Identify Chemical Modulators of PINK1 Expression; further: nearly all actives have a fitted effect of over 65% in size; on activation (PINK1 increase): % of control where 0% means no effect
# Conditions: PINK1 immunofluorescence, high-content cytometry, 24 h; series mostly up to 76.6 µM; activation (PINK1 increase): at the top concentration
# Excerpt: The overall goal of this project is to develop new tools for understanding and treating the mitochondrial basis for neurodegenerative disease such as Parkinson's disease (PD). The PINK1 campaign was developed from recent data pointing towards mitochondrial dysfunction as a major contributor to dopaminergic neuron loss. The discovery of PINK1/Parkin mediated mitophagy has highlighted the potential for mitochondrial quality control as a novel target for therapeutic intervention. […] A second aim of this project is the development of chemical probes to study the mechanics of mitochondrial quality control. As the PINK1/Parkin mitophagy pathway is a relative recent discovery, no specific chemical probes are available that modulate the process. Presently, only crude tools that cause nonspecific mitochondrial damage are available. To advance the understanding of mitophagy, specific, well characterized chemicals that target various steps of mitophagy regulation need to be developed. New chemical probes may have the ability to dynamically manipulate mitophagy in model organisms such as rodents and zebrafish, advancing our understanding of the process in development and disease. This HTS campaign seeks to discover an activator of PINK1 expression by modulation at the level of post-translational processing.
# The PINK1 assay determines the amount and localization of PINK1 protein in a cell using a combination of immunofluorescence and cell staining. The goal of the assay is to determine small molecules that can increase the expression of Pink1 on or inside the cell's mitochondria (ideally without mitochondrial depolarization) using a stable cell line. Since PINK1 protein is rapidly degraded in un-perturbed cells, compounds that induce the enhancement of PINK1 protein expression are identified by determining PINK1 immunofluorescence in conjunction with a mitochondrial, cell, and nuclear marker post fixation. To facilitate rapid high content screening, the primary assay is run in a decision-based HTS mode where compound titration data collected by laser-scanning microplate cytometers is processed and only promising compound series are passed off for high content drill down.
# 1 Add cells to black, clear-bottom, low-base 1536-well plates 6 uL (250 cells/well)
# 2 Incubate in TC incubator (12 hours)
# 3 Pin compounds or DMSO controls 23 nL (5 concentrations per compound set)
# 4 Dispense CCCP to control columns
# 5 Incubate in TC incubator 24 hours
# 6 Aspirate media and fix cells (5 uL of fixative containing nuclear dye)
# 7 Incubate 15 minutes at RT
# 8 Wash in PBSTween (12 uL/well)
# 9 Wash in PBSTriton (12 uL/well)
# 10 Aspirate wash and add Blocking buffer (4 uL/well)
# 12 Aspirate block and add primary antibodies 3.5 (uL/well)
# 13 Incubate 12 hours at 10 degrees C
# 14 Wash in PBSTween-20 two times (12 uL/well)
# 15 Aspirate wash and add secondary antibodies (12 uL/well)
# 17 Wash in PBSTween (12 uL/well)
# 18 Wash in PBSTween with cell stain (12 uL/well)
# 19 Read plates on Acumen EX3 and determine Wells2Cells coordinates
# Potency means the concentration at half of the fitted maximal effect.
Compound,Potency,activation (PINK1 increase)
O=C(CNc1cccc(S(=O)(=O)N2CCCCC2)c1)Nc1ccccc1F,–,0.781% (inactive)
Cc1ccc(NC(=O)CCCNC(=O)c2ccc(Cl)cc2)cc1S(=O)(=O)N1CCCCC1,–,2.17% (inactive)
CCC1(C2CCN(C(=O)c3cccc(F)c3F)CC2)NC(=O)N(CCc2scnc2C)C1=O (configuration not stated),–,0.188% (inactive)
OCC(O)C(O)C(O)C(O)C=Nc1ccc(/C=C/c2ccnc3ccccc23)cc1 (configuration not stated),–,0.535% (inactive)
COc1cc(-c2cccnc2)cc2c1OCCN(C(=O)Cc1csc(C)n1)C2,–,0.58% (inactive)
Cc1ccc(NC(=O)CCC(=O)N2CCC(c3ccccc3)=N2)cc1S(=O)(=O)N1CCCCC1,11.2 µM (active),–
Cc1ccc(-c2ccc(C(=O)N3CCc4nnc(CNC(=O)c5ccccc5)n4CC3)cc2)cc1,–,0.715% (inactive)
COCCN1CCN(C(=O)c2sc3ncnc(NCC4CCCO4)c3c2C)CC1 (configuration not stated),–,0.389% (inactive)
COCc1c(C(=O)NC2CCCCC2)cnn1-c1nccc(-c2ccccc2OC)n1,–,0.512% (inactive)
COc1ccc(/C=C/c2ccccn2)cc1OC,–,1.64% (inactive)
O=C(CSc1nc2ccccc2c(=O)n1CCCO)NC1CC1,–,0.89% (inactive)
O=C(Nc1ccc2ccccc2c1)Nc1ccc2snnc2c1,44.7 µM (active),–
COc1ccc2[nH]cc(CCNc3ncnc4ccc(-c5ccc(C(=O)N(C)C)cc5)cc34)c2c1,–,1.44% (inactive)
COc1ccc2c(c1)NC(=O)C2CC(=O)N1CCOc2c(cc(-c3cnc4ccccc4c3)cc2OC)C1 (configuration not stated),–,1.57% (inactive)
CCCCN(C)c1nnc(NC(=O)Nc2ccc(Br)c(C)c2)s1,–,0.951% (inactive)
OCC1CCCN(c2nc3cc4c(cc3cc2CNCc2cccs2)OCO4)C1 (configuration not stated),–,-0.93% (inactive)
CC(=O)c1ccc(F)c(-c2cc(C)cc3c2OC(CNC(=O)Cc2c[nH]c4ccccc24)C3)c1 (configuration not stated),–,-0.04% (inactive)
O=C(Nc1nnc(S(=O)(=O)N2CCCc3ccccc32)s1)c1cccc(F)c1,–,2.55% (inactive)
COc1ccccc1CNc1cc(-c2ccccc2CN(C)C)ncn1,–,0.0313% (inactive)
Cc1cccc(OCC(O)CN2CCN(S(=O)(=O)c3ccc(C)cc3C)CC2)c1 (configuration not stated),–,0.654% (inactive)
Cc1ccc(NC(=O)Nc2nnc(-c3ccncc3)s2)cc1,15.8 µM (active),–
CN(C)c1ccc(/C=N\Nc2ccc([N+](=O)[O-])cc2[N+](=O)[O-])cc1Cl,–,0.417% (inactive)
COCC(C)NC(=O)c1ccc(-n2nc(C(F)(F)F)cc2-c2cccs2)cc1 (configuration not stated),–,-2.38% (inactive)
CC(=O)N1CCC(N(C(=O)Nc2ccc(Cl)cc2)C(C)C)CC1,–,0.539% (inactive)
O=C(CCc1ccccc1)Nc1ncc([N+](=O)[O-])s1,20 µM (active),–

Compound,Potency,activation (PINK1 increase)
COC(=O)c1ccccc1C(=O)NCc1nc(N2CCCC2)c2cccc(C)c2n1,–,-0.339% (inactive)
COc1c2c(cc3occ(-c4ccc5c(c4)OCO5)c(=O)c13)OC(C)(C)C=C2,–,1.47% (inactive)
O=Nc1c(O)cc(O)c2ccccc12,–,1.49% (inactive)
CC1(C)Cc2ccccc2-c2c[nH]c(=O)n21,–,-0.443% (inactive)
CN(C)c1ccc(/C=C2\C=Cc3ccccc32)cc1Br,–,2.66% (inactive)
O=C1CCN(Cc2ccc(-c3ccccc3)cc2)CCN1Cc1ccccn1,–,0.935% (inactive)
CCc1cccc(NC(=S)N(CCN(C)C)C2CCN(C(C)C)CC2)c1,–,-1.23% (inactive)
CCC1CN(CCNC(=O)c2ccsc2)Cc2cc(OC)ccc2O1 (configuration not stated),–,-0.839% (inactive)
O=C(CNS(=O)(=O)c1cccc(C(F)(F)F)c1)Nc1ccccc1F,10 µM (active),–
CC(=O)c1cccc(NC(=O)CSc2nc3c(c(=O)[nH]2)CCC3)c1,–,1.26% (inactive)
COc1cc(=O)n2c(c1C(=O)NC(C)c1ccco1)CCN(Cc1cc(C)cc(C)c1)CC2 (configuration not stated),–,0.333% (inactive)
O=C(c1cn(CC2CCCN(Cc3cc4ccccc4s3)C2)nn1)N1CCCC1 (configuration not stated),–,-0.201% (inactive)
COCC1CCCN(Cc2ccc3c(c2)CN(C(=O)c2ccnn2C)CCO3)C1 (configuration not stated),–,0.143% (inactive)
COc1ccccc1C(=O)N[C@@H]1c2ccccc2C2(CCN(Cc3nc(C(C)C)cs3)CC2)[C@H]1O,–,-1.21% (inactive)
COC(=O)c1ccccc1-c1cc(C)cc2c1OC(CNC(=O)C1CCOC1)C2 (configuration not stated),–,-0.262% (inactive)
Cc1ccc(C)c(NC(=S)NNC(=S)Nc2ccc(C(C)C)cc2)c1,14.1 µM (active),–
COc1cc(=O)n2c(c1C(=O)NC(C)c1ccco1)CCN(C(=O)c1cn3ccc(C)cc3n1)CC2 (configuration not stated),–,0.949% (inactive)
Cc1[nH]c2c(C(=O)NCC3Cc4cccc(-c5cccnc5)c4O3)cccc2c1C (configuration not stated),–,1.19% (inactive)
CCCS(=O)(=O)NCc1c(C)ncc2c1CCN(C(=O)c1ccc(F)c(F)c1)C2,–,0.24% (inactive)
C(=Nc1ccc(/C=C/c2ccnc3ccccc23)cc1)c1cc2c3c(c1)CCCN3CCC2,–,-0.851% (inactive)
C(=Nc1ccc(/C=C/c2ccnc3ccccc23)cc1)Nc1ccc(/C=C/c2ccnc3ccccc23)cc1,–,-0.124% (inactive)
Cc1cccc2c3c(ccc12)C1=C(C(=O)C3=O)C(C)CO1 (configuration not stated),–,8.81% (inactive)
COC(=O)[C@@H]1C[C@H](NC(=O)c2ccccc2C(F)(F)F)CN1Cc1cccc(O)c1,–,0.0682% (inactive)
O=C(CNS(=O)(=O)c1ccc2ccccc2c1)Nc1ccc(F)c(F)c1F,–,6.76% (inactive)
CC12CCC(C(=O)N(CCC#N)CCC#N)(CC1=O)C2(C)C (configuration not stated),5.01 µM (active),–

Compound,Potency,activation (PINK1 increase)
O=C(Nc1nnc(S(=O)(=O)N2CCCCCC2)s1)c1cccc(Br)c1,inactive and 28.2 µM (active),–
Cc1ccc(NC(=O)COC(=O)C2CC2)cc1S(=O)(=O)N1CCOCC1,–,0.894% (inactive)
CC(C)C(=O)NC(C)c1nnc2n1CCN(Cc1cccc3ncccc13)CC2 (configuration not stated),–,-0.848% (inactive)
CN(C(=O)CSc1nnc(NC(=O)Nc2ccccc2)s1)c1ccccc1,–,1.45% (inactive)
CCN(CC)/[N+]([O-])=N/OCOC(=O)Cc1c(C)n(C(=O)c2ccc(Cl)cc2)c2ccc(OC)cc12,–,-1.4% (inactive)
COc1cc(=O)n2c(c1C(=O)N(C)Cc1nonc1C)CCN(C(=O)c1ccc(C)cc1C)CC2,–,-0.189% (inactive)
Cc1ccc(S(=O)(=O)NCCN2CCOCC2)cc1C,14.1 µM (active),–
C=C1C=C(C)n2ncc(C(=O)Nc3ccccc3O)c2N1,–,1.83% (inactive)
COc1cc(OC)c(/C=C/c2ccnc3ccccc23)c(OC)c1,–,8.99% (inactive)
COCC(=O)Nc1cc(C(=O)N2CCCC(c3ccccc3)CC2)c2c(c1)nc(-c1ccncc1)n2C (configuration not stated),–,-0.433% (inactive)
CC(C)Cc1cc(C(=O)Nc2cc(Br)ccc2O)no1,44.7 µM (active),–
COc1ccc2c(c1)c(=Cc1ccc(N(C)C)cc1)c1cc(-c3ccccc3)[n+](C)n12,–,-1.26% (inactive)
COc1ccccc1-c1ccc(C(=O)N(C)C(C)c2ccon2)c(N2CCN(c3ccccc3F)CC2)n1 (configuration not stated),–,1.15% (inactive)
CN(c1ccc2nc3ccccc3c(=O)n2n1)C1CCCCC1,–,0.372% (inactive)
COc1ccc(C)cc1N1C(=O)[C@@H]2C[C@H]1CN2Cc1cccc(OC)c1O,–,0.987% (inactive)
CC(=O)c1ccc(NC(=O)C(C)NCc2ccc(Cl)cc2)cc1 (configuration not stated),–,0.227% (inactive)
O=C(C(=O)N1CCOc2ccc(CN3CCN(Cc4ccccn4)CC3)cc2C1)c1ccccc1,–,0.0595% (inactive)
Cc1ccc2c(C)nc(N3CCCC(C(=O)NC(C)(C)CO)C3)nc2c1 (configuration not stated),inactive,–
O=[N+]([O-])c1ccccc1N/N=C1\CCc2ccccc21,–,1.04% (inactive)
O=C(c1cccc(Cn2cccn2)c1)N1CCOc2c(cc(-c3csc4ccccc34)cc2OC2CCOC2)C1 (configuration not stated),–,0.191% (inactive)
Cc1nn(Cc2ccc(F)cc2)c(C)c1NC(=O)c1cc(CC(C)C)on1,–,0.475% (inactive)
CCOC(=O)N1CCC(N2CCOc3ccc(CN4CCC(O)(c5cccnc5)CC4)cc3C2)CC1,–,0.385% (inactive)
CC(=O)c1ccc(NC(=O)CSc2nnc(NC(=O)Nc3ccccc3)s2)cc1,–,-0.057% (inactive)
COc1ccc2cc(-c3nc(Cl)c4c5c(sc4n3)CC(C)CC5)c(=O)oc2c1 (configuration not stated),15.8 µM (active),–
CCc1ccc2c(c1)cc(CN(C(=S)Nc1ccccc1Cl)C1CC1)c1nnnn12,12.6 µM (active),–

Compound,Potency,activation (PINK1 increase)
CC(C)Cc1cc(C(=O)NCCc2ccccc2)no1,–,0.759% (inactive)
Cn1nccc1C(=O)NCC1CCC2(CCN(Cc3c(O)ccc4ccccc34)CC2)O1 (configuration not stated),–,-0.145% (inactive)
O=C(N/N=C/c1sc(N2CCCCC2)nc1-c1cccs1)c1cccnc1,20 µM (active),–
CC(C)(C)C1CCC(NC(=O)c2cnn3c2NC(=C2CC2)C=C3C(F)F)CC1 (configuration not stated),–,-0.21% (inactive)
Cn1cccc1C(=O)N1CCC2(CC1)CN(c1cccc(-c3ccccc3)c1)C2,–,0.654% (inactive)
Cc1ncc2c(c1CNS(=O)(=O)N(C)C)CCN(C(=O)c1ccccc1F)C2,–,-0.0214% (inactive)
COc1ccc(C(F)(F)F)cc1NC(=O)c1sc2nc(-c3cccs3)ccc2c1N,–,16.7% (inactive)
Cc1cc(-c2ccnc(-n3ncc(C(=O)NCCc4ccncc4)c3C)n2)c(C)s1,–,0.637% (inactive)
O=C(Nc1ccccc1C(F)(F)F)c1nc(S(=O)(=O)Cc2ccccc2F)ncc1Cl,–,3.33% (inactive)
O=C(c1cccnc1)N1CCN(S(=O)(=O)c2cccs2)CC1,–,0.0275% (inactive)
O=C(Nc1ccc([N+](=O)[O-])cc1)c1cnn2c1NC(=C1CC1)C=C2C(F)F,–,-0.0813% (inactive)
CCCCn1c(SCC(=O)NCCc2ccc(OC)c(OC)c2)nc2c1c(=O)n(C)c(=O)n2C,3.98 µM (active),–
C=CCN(CC=C)S(=O)(=O)c1ccc(C(=O)Nc2sc3c(c2C(N)=O)CCCCC3)cc1,10 µM (active),–
O=[N+]([O-])c1ccc(NS(=O)(=O)c2ccccc2)c(Cl)c1,39.8 µM (active),–
O=C1NC(CC(=O)N2CCC(n3c(C4CCC4)nc4cccnc43)CC2)c2ccccc21 (configuration not stated),–,-0.132% (inactive)
COc1ccccc1-c1ccnc(-n2ncc(C(=O)NCCc3ccncc3)c2C)n1,–,1.69% (inactive)
CC1(C(=O)NCCc2c[nH]c3ccccc23)C=CC2(CCCCC2)N1C(=O)c1ccccc1 (configuration not stated),–,-0.269% (inactive)
O=C(CN1Cc2ccccc2OC(c2ccccc2)C1)N1CCCCC1c1cccnc1 (configuration not stated),–,0.558% (inactive)
Cc1nc2cnc(N3CCNCC3)nc2n(Cc2ccc(F)cc2)c1=O,–,-0.606% (inactive)
N#Cc1ccc[n+](CC(=O)c2ccc(O)c(O)c2)c1,–,0.262% (inactive)
COc1ccccc1CNC(=O)C1CCN(c2nc3ccccc3o2)CC1,2.82 µM (active),–
CN1CCCCCC1C(=O)NCCN1Cc2ccccc2OC(c2ccsc2)C1 (configuration not stated),–,-0.383% (inactive)
